This note sets out measurements from publication PMC4336329 (PLoS ONE, 2015).

About 14,000 (4.5%) of roughly 310,000 compounds showed an effect of 50% or more. Effects have a minus sign here. What follows is part of a selection rich in strong results, with near analogues and random picks from the rest.
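Also: peak tail current of the secondary pulse compared with the same well before compound.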

Chain of human ether-à-go-go-related gene (hERG) potassium channel (Q12809 whole entry, looked up): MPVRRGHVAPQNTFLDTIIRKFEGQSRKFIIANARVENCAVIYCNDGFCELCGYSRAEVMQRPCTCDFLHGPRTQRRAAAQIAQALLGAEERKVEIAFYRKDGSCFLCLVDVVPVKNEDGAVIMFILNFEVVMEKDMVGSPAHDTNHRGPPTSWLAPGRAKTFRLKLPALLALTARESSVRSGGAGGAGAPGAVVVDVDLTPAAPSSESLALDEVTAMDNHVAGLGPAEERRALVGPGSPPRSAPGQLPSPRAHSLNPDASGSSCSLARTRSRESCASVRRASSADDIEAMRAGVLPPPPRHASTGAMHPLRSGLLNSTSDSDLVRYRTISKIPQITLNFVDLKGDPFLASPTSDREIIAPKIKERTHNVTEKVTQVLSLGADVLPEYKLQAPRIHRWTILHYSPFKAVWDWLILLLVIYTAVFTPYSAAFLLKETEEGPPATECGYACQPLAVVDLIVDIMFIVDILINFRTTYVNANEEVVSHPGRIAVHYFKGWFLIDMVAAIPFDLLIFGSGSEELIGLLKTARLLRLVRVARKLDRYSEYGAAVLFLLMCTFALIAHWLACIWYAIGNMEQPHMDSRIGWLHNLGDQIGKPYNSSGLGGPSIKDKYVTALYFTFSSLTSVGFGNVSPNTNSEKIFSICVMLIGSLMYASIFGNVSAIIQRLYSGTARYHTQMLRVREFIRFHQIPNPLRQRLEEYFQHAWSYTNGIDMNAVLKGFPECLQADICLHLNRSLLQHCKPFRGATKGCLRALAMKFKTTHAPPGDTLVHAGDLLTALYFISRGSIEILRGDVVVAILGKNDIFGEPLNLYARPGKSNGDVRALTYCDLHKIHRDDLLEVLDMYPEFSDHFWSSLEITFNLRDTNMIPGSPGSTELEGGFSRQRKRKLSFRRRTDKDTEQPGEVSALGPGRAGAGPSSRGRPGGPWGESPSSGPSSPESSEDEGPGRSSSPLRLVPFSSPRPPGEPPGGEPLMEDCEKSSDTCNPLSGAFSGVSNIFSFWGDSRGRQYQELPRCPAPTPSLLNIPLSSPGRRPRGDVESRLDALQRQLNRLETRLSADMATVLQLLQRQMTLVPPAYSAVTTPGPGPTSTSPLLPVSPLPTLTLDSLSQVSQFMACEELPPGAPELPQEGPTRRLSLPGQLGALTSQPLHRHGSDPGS

The assay has as its target human ether-à-go-go-related gene (hERG) potassium channel (human, UniProt Q12809). The assay can be described thus: primary screen, population patch clamp on CHO cells stably expressing hERG; higher = less effect of the substance.
For the compound `Cc1ccc(NC(=O)C2CCCN2C(=O)c2cccs2)cc1C` (stereo not drawn), the “hERG current change (%, negative = inhibition) at 10uM” value came to -25.5%.

On to `Cc1cc(C)nc(NS(=O)(=O)c2ccc(NC(=O)COc3ccccc3F)cc2)n1`, for which the “hERG current change (%, negative = inhibition) at 10uM” value amounted to 4.9%.

Turning to `Cc1cc(/C=C2\SC(=S)NC2=O)c(C)n1-c1ccccc1`, the “hERG current change (%, negative = inhibition) at 10uM” value amounted to 14.6%.

As to `NC(=O)c1ccccc1NC(=O)N1CCOCC1`, the “hERG current change (%, negative = inhibition) at 10uM” value is reported as -2.02%.

For the compound `COc1ccc(N2CCN(CCCNC(=O)C3(S(=O)(=O)c4ccc(Cl)cc4)CC3)CC2)cc1`, the “hERG current change (%, negative = inhibition) at 10uM” value is -61.5%.

For `CCCOP(=O)(OCCC)c1nc(-c2ccccc2)oc1NCc1ccccc1`, the “hERG current change (%, negative = inhibition) at 10uM” value is recorded as 6.49%.

Turning to `CCOC(=O)C1CCN(C2=NC(=O)/C(=C/c3ccc(O)cc3)S2)CC1`, the “hERG current change (%, negative = inhibition) at 10uM” value was -67.1%.

For `CC1CN(C(=O)C2CC(=O)N(c3ccc(Cl)cc3)C2)CC(C)O1` (stereo not drawn), the “hERG current change (%, negative = inhibition) at 10uM” value was -13.3%.

Consider `CCC1CCCCN1C(=O)c1ccc(OC2CCN(Cc3ccccn3)CC2)cc1` (stereo not drawn), for which the “hERG current change (%, negative = inhibition) at 10uM” value was 5.27%.

As to `Cn1ccnc1C1CCCCN1Cc1nc(-c2ccc3c(c2)OCO3)no1` (stereo not drawn), the “hERG current change (%, negative = inhibition) at 10uM” value was determined as -7.65%.

For the compound `COC(=O)c1ccc(N2CCN(CC(=O)c3ccc(-c4ccccc4)cc3)CC2)c([N+](=O)[O-])c1`, the “hERG current change (%, negative = inhibition) at 10uM” value is 8.75%.

As to `O=C(NC1CCCCC1)C1CCC(CNS(=O)(=O)c2ccccc2)CC1` (stereo not drawn), the “hERG current change (%, negative = inhibition) at 10uM” value is listed as 10.3%.

On to `CN1CC=C(/C=C/c2ccc(-c3ccccc3)cc2)CC1.Cl`, for which the “hERG current change (%, negative = inhibition) at 10uM” value is given as -50.1%.

Take `CCCOc1ccc(C(C)=O)cc1CSc1nc(O)cc(=O)[nH]1`: the “hERG current change (%, negative = inhibition) at 10uM” value is given as 14.4%.

As for `CCN(CC)CCOC(=O)c1ccc2c(c1)OCCO2.Cl`, the “hERG current change (%, negative = inhibition) at 10uM” value is on record as -11.4%.

Turning to `Cc1ccc(Cn2cc(C(=O)c3ccc(F)cc3)c(=O)c3cc4c(cc32)OCCO4)cc1`, the “hERG current change (%, negative = inhibition) at 10uM” value is -57.1%.

With `CC(C(=O)Nc1cccnc1)n1cc([N+](=O)[O-])cn1` (stereo not drawn), the “hERG current change (%, negative = inhibition) at 10uM” value was 17.7%.

In the case of `CN1CCN(CCCNC(=O)c2ccc(NC(=O)C3=CSCCO3)cc2)CC1`, the “hERG current change (%, negative = inhibition) at 10uM” value is 11.5%.

On to `COc1ccc(CCNC(=O)c2cc3c(=O)n4cccc(C)c4nc3n(Cc3ccco3)c2=N)cc1OC`, for which the “hERG current change (%, negative = inhibition) at 10uM” value is given as -80.9%.

`Cc1cc(CNC(=O)COc2ccc(C#N)cc2)c2ccccc2n1`: the “hERG current change (%, negative = inhibition) at 10uM” value was -47.2%.

Consider `c1ccc2c(c1)[nH]c1c(N3CCCC3)ncnc12`, for which the “hERG current change (%, negative = inhibition) at 10uM” value was -15.2%.

Consider `O=C(N=C1SC2CS(=O)(=O)CC2N1c1ccc(F)cc1F)C1CC1` (stereo not drawn), for which the “hERG current change (%, negative = inhibition) at 10uM” value is listed as 2.47%.

On to `Cc1ccc(N(C(=O)c2csnn2)C(C(=O)NC2CCCCC2)c2ccncc2)cc1` (stereo not drawn), for which the “hERG current change (%, negative = inhibition) at 10uM” value was -1.71%.

Take `Cc1ccccc1C(O)(Cc1ccccc1)C1CN2CCC1CC2.Cl` (stereo not drawn): the “hERG current change (%, negative = inhibition) at 10uM” value is listed as -55.2%.

Turning to `O=C(c1ccccc1)N1CCN(c2ccc([N+](=O)[O-])c(NCc3cccnc3)c2)CC1`, the “hERG current change (%, negative = inhibition) at 10uM” value was -69.7%.

As to `COc1ccc(CCC(=O)NCCS(=O)(=O)N2CCN(c3ccc(OC)cc3)CC2)cc1`, the “hERG current change (%, negative = inhibition) at 10uM” value is listed as 7.57%.

On to `CC1=NN(c2ccccc2)C(=O)C1C(=O)c1cc([N+](=O)[O-])cc([N+](=O)[O-])c1` (stereo not drawn), for which the “hERG current change (%, negative = inhibition) at 10uM” value was 2%.

On to `COc1ccc(CCC(=O)N2CCN(c3ccc([N+](=O)[O-])cc3)CC2)cc1OC`, for which the “hERG current change (%, negative = inhibition) at 10uM” value is reported as -81.5%.

As to `O=C(c1ccc2ccccc2c1)N1CCN(S(=O)(=O)/C=C/c2ccccc2)CC1`, the “hERG current change (%, negative = inhibition) at 10uM” value is reported as -31.9%.

On to `COc1ccc2nc(N(CCN(C)C)C(=O)c3ccc4c(c3)OCCO4)sc2c1.Cl`, for which the “hERG current change (%, negative = inhibition) at 10uM” value was found to be -35.3%.

Turning to `COc1ccc(OC)c(N(CC(=O)NCc2ccccc2)S(=O)(=O)c2ccc(OC)c(OC)c2)c1`, the “hERG current change (%, negative = inhibition) at 10uM” value came to 18.3%.

For the compound `CCOc1ccccc1NC(=O)Cc1cccs1`, the “hERG current change (%, negative = inhibition) at 10uM” value is recorded as 3.18%.

For `CCC(C)NC(=O)COc1ccccc1[N+](=O)[O-]` (stereo not drawn), the “hERG current change (%, negative = inhibition) at 10uM” value is recorded as 16%.

On to `Cc1ccc2c(CN3CCN(Cc4ccccc4)CC3)cc(=O)oc2c1`, for which the “hERG current change (%, negative = inhibition) at 10uM” value is listed as -78.9%.

On to `O=[N+]([O-])c1cc(S(=O)(=O)N2CCOCC2)ccc1OCc1cccc(Cl)c1`, for which the “hERG current change (%, negative = inhibition) at 10uM” value came out at 1.31%.

`CCNc1nc(NCC)nc(N/N=C/c2ccccc2)n1`: the “hERG current change (%, negative = inhibition) at 10uM” value was 4.81%.

Consider `O=C(CCNS(=O)(=O)c1cccs1)NC1CCN(Cc2ccccc2)CC1`, for which the “hERG current change (%, negative = inhibition) at 10uM” value is recorded as 9.19%.

As to `Cc1c(C(=O)c2ccccc2C(=O)O)sc2ccccc12`, the “hERG current change (%, negative = inhibition) at 10uM” value stood at 15%.

Regarding `CCCCN(CCCC)CCCNC(=O)CC1Oc2ccc(C)cc2NC1=O` (stereo not drawn), the “hERG current change (%, negative = inhibition) at 10uM” value is given as -49.5%.

`C=CCn1c(COc2ccc(Cl)cc2)nnc1SCC(=O)N/N=C/c1ccccc1`: the “hERG current change (%, negative = inhibition) at 10uM” value is listed as -7.71%.

Turning to `Fc1ccccc1C1c2cccn2CCN1C(=S)Nc1cccc(Br)c1` (stereo not drawn), the “hERG current change (%, negative = inhibition) at 10uM” value is on record as 12.9%.

For the compound `CCCCn1c(C)csc1=Nc1cccnc1`, the “hERG current change (%, negative = inhibition) at 10uM” value is recorded as -2.02%.

`Cc1ccccc1-c1nc(CS(=O)CC(=O)NCCN2CCOCC2)c(C)o1` (stereo not drawn): the “hERG current change (%, negative = inhibition) at 10uM” value came to 3.48%.

As to `COc1ccc(CNC(=O)CN(Cc2ccc(Cl)cc2)S(=O)(=O)c2ccccc2)cc1`, the “hERG current change (%, negative = inhibition) at 10uM” value was -12.5%.

For `Cc1ccc(OCCCN(C)C)c(Br)c1`, the “hERG current change (%, negative = inhibition) at 10uM” value is reported as -20.6%.

For the compound `CC(C)(C)OC(=O)N1CCC[C@H]1c1nnc(SCc2c(Cl)cccc2Cl)o1`, the “hERG current change (%, negative = inhibition) at 10uM” value is on record as -57.5%.

`CCOn1c(=O)c(-c2ccccc2)[n+]([O-])c2ccccc21`: the “hERG current change (%, negative = inhibition) at 10uM” value is reported as 1.67%.

With `O=C1CC(C(=O)NC2CCCCC2)C2(CCCCC2)O1` (stereo not drawn), the “hERG current change (%, negative = inhibition) at 10uM” value is on record as -1.23%.

As to `CCc1ccc(NC(=O)CCS(=O)(=O)c2ccc(Cl)cc2)cc1`, the “hERG current change (%, negative = inhibition) at 10uM” value is 6.96%.

Consider `C[C@]12CC[C@@H]3c4ccc(OS(=O)(=O)[O-])cc4CC[C@H]3[C@@H]1CCC2=O.[Na+]`, for which the “hERG current change (%, negative = inhibition) at 10uM” value was determined as 16.9%.

Regarding `Cc1ccc2nc(/C(C#N)=C\c3ccc(Oc4ccc(C(F)(F)F)cc4[N+](=O)[O-])cc3)[nH]c2c1`, the “hERG current change (%, negative = inhibition) at 10uM” value is given as 20.8%.

Turning to `C=CCc1ccc(OCCOCCN(C)C)c(OC)c1.O=C(O)C(=O)O`, the “hERG current change (%, negative = inhibition) at 10uM” value is -27.5%.

Consider `COc1cccc(NC(=O)C2CCC2)c1`, for which the “hERG current change (%, negative = inhibition) at 10uM” value is 8.83%.

With `Cc1ccccc1NCN1C(=O)C2CCC(C)(C1=O)C2(C)C` (stereo not drawn), the “hERG current change (%, negative = inhibition) at 10uM” value is -0.978%.

Consider `CCOC(=O)C1CCCN(C(=O)c2sc3nc(-c4ccccc4)cn3c2C)C1` (stereo not drawn), for which the “hERG current change (%, negative = inhibition) at 10uM” value was -59.8%.

On to `CCOC(=O)c1ccc[n+](CC(=O)Nc2ccccc2OC(F)F)c1.[Cl-]`, for which the “hERG current change (%, negative = inhibition) at 10uM” value was 4.85%.

Take `CC1CCCCN1C(=O)COC(=O)c1cc(-c2cccs2)nn1-c1ccccc1` (stereo not drawn): the “hERG current change (%, negative = inhibition) at 10uM” value was determined as 0.387%.
